Consider 40 compounds from PubChem BioAssay (NCI).

This is part of a sample that, as a whole, favours compounds with a hit. Of some 83,000 tested, about 20% had one in any assay.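 The endpoint reported here, percent growth, reads 100 for growth as untreated, 0 for no net growth and -100 for all cells dead.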 Values without a mark were called inactive. Activity calls are given as the source filed them.

The experiment relates to HOP-92 NSCLC. The experiment is described as follows: NCI-60 one-dose screen, 48 h (100 = growth as untreated, 0 = no growth, -100 = all killed). The settings on record: 10 µM unless noted. As for the experimental part: Growth inhibition of the HOP-92 human Non-Small Cell Lung tumor cell line is measured as a screen for anti-cancer activity. Cells are grown in 96 well plates and exposed to the test compound for 48 hours. Compounds are tested at a single concentration, which is 10^-5 M for most compounds. The reported endpoint is percent growth (GI% or GIPRCNT), where numbers from 0 - 100% represent growth inhibition, and numbers from -100% - 0 represent cell death. For example, a value of 40 represents 60% growth inhibition. A value of 0 means no net growth occurred over the course of the experiment. A value of -40 indicates 40% of cells at the beginning of the experiment died by the end of the experiment. A value of -100 means all cells are dead at the end of the experiment.
NCI-60 Human Tumor Cell Lines Screen was performed using the standard one-dose NCI protocol, which is described in more detail at https://dtp.cancer.gov/discovery_development/nci-60/default.htm.
Compounds with GIPRCNT values below 10 were considered active. Activity score was based on GIPRCNT using the following formula: […]
Score is 0 for GIPRCNT values of 100 or above, 50 for GIPRCNT values of 0, and 100 for GIPRCNT values of -100.
As to `CC(C)[C@H]1CCC2=C3CC[C@]45OC(=O)[C@@]6(CCC(C)(C)C[C@H]64)CC[C@@]5(C)[C@]3(C)CC[C@@]21C`, the growth was 19.9% [100 µM].
Then `Cc1ccc(-c2cc(O)c(-c3ccc(C)cc3C)cc2O)c(C)c1`, with 67.7%; and `c1ccc(-c2n[nH]c(-c3ccccn3)n2)nc1`, with 94%; and `COc1ccc(/C=C(/C2=NCCN2)n2ccc3ccccc32)cc1`, with 56.7%.
Then `Cc1cc(C)c(S(=O)(=O)/N=c2/n(-c3ccccc3)nc3n2CCN3C2=NCCN2)c(C)c1`, with 63.9%; and `CCOc1cc(NC(=O)c2ccccc2)c(OCC)cc1N`, with 104%; and `CC[C@]12C=CCN3CC[C@@]4(c5ccc(OC)cc5N(C)[C@H]4[C@@](O)(C(=O)OC)[C@@H]1OC(=O)CCC(=O)O[C@H]1CC[C@H]4[C@@H]5CCC6=CC(=O)CC[C@@H]6[C@H]5CC[C@]14C)[C@@H]32`, with -20.3% [100 µM] (active).
As for `CC1(C)C(=O)/C(=C\c2ccco2)C[C@]2(C)[C@H]3CC=C4[C@@H]5C[C@](C)(C(=O)O)CC[C@]5(C)CC[C@@]4(C)[C@]3(C)CC[C@@H]12`, the growth was -82.8% [100 µM] (active).
To `C=C(C)[C@@H]1CC[C@]2(C)[C@H](CC=C3[C@@H]4[C@@H](C)[C@H](C)CC[C@]4(C(N)=O)CC[C@]32C)[C@@]1(C)CCC#N` belongs -37.7% [100 µM] (active).
Then `CCC(C)[C@H](NC(=O)NC(=O)NC(=O)CI)C(=O)OC` (stereo not given in full), with -34.4% (active); and `C=C1C(=O)O[C@H]2[C@H]1CC/C(COC(=O)NCc1ccc(Cn3c(=O)sn(-c4ccc(Cl)cc4)c3=O)cc1)=C\CC[C@@]1(C)O[C@@H]21`, with 45.5%; and `CCOC(=O)c1nn(C2CCCCO2)c2ccc(NC(=O)Cn3nnc4ccccc43)cc12` (stereo not given), with 111%.
Then `CCOC(=O)c1cc(C#N)n2ncc3ccccc3c12`, with 80.7%; and `C#CCNC(=O)CC[C@]1(C)[C@H]2CC[C@@H]3[C@@H]([C@@](C)(O)CCC=C(C)C)CC[C@@]3(C)[C@]2(C)CC[C@H]1C(=C)C`, with -25.5% [100 µM] (active); and `COc1cc2c(c(Br)c1N)-c1cc(Br)c(N)cc1C2=O`, with 54.9%.
For `Cn1cc(-c2noc(-c3cn(C)c4ncc(F)cc34)n2)c2ccccc21`, the growth is 62%.
On to `N#CCCc1c[nH]c2ccccc12`, for which the growth was 75.5%.
To `C=C(C)[C@@H]1CC[C@]2(C(N)=O)CC[C@]3(C)[C@H](CC[C@@H]4[C@@]5(C)CC[C@H](O)C(C)(C)[C@@H]5CC[C@]43C)[C@@H]12` belongs -62.8% [100 µM] (active); to `C#C[C@]1(O)CC[C@H]2[C@@H]3CC=C4c5nc(Nc6ncccn6)sc5CC[C@]4(C)[C@H]3CC[C@@]21C`, 52.2%; to `CCOC(=O)COc1ccc2c(c1)O/C(=C\c1ccc(O)cc1)C2=O`, 115%.
Then `COCc1nc2ccccc2[nH]1`, with 100%; and `C#C[C@]1(O)CC[C@H]2[C@@H]3CC=C4c5nc(Nc6ccccc6[N+](=O)[O-])sc5CC[C@]4(C)[C@H]3CC[C@@]21C`, with 72.6%.
Consider `O=C(COc1cccc(/C=C2\Oc3ccccc3C2=O)c1)c1ccc([N+](=O)[O-])cc1`, for which the growth is 78.1%.
`COc1ccc(/C=C/C=C\C(=O)c2ccc(-n3ccnc3)cc2)cc1`: the growth is 96.5%.
Turning to `COc1ccc(C(=O)CSc2nnc(-c3cc(-c4ccccc4)nc4ccccc34)o2)cc1`, the growth was 113%.
To `Fc1cc2[nH]ncc2c2c3c(c(-c4cn[nH]c4C(F)(F)F)nc12)C1CCC3C1` (stereo not given) belongs 17.1%.
For the compound `CC1(C)CC[C@]2(C(N)=O)CC[C@]3(C)C(=CC[C@@H]4[C@@]5(C)C/C(=C/c6cccnc6)C(=O)C(C)(C)[C@@H]5CC[C@]43C)[C@@H]2C1`, the growth is -50.7% [100 µM] (active).
To `CCOC(=O)COc1c(C)cc(SSc2cc(C)c(OCC(=O)OCC)c(C)c2)cc1C` belongs 76.8%; to `CC(C)[C@H]1COC(=O)N1[C@@H]1C(=O)N([C@@H](CCC(=O)N2CCN(C3CCCC3)CC2)C(=O)N[C@@H]2CCCc3ccccc32)[C@@H]1/C=C/c1cccc(Cl)c1`, 31.4%.
Then `CN(Cc1cccc(C(F)(F)F)c1)C(=O)[C@@H](CC(=O)N1CCC(N2CCCCC2)CC1)N1C(=O)[C@@H](N2C(=O)OC[C@@H]2c2ccccc2)[C@H]1/C=C/c1ccccc1`, with 58.7%.
On to `O=C1CN(Cc2ccc(C(=O)NO)cc2)C(=O)[C@@H](Cc2ccccc2)N1`, for which the growth is 102%.
To `O=c1cc(-c2ccccc2)oc2cc(OCc3cn(Cc4ccc(F)cc4)nn3)cc(O)c12` belongs -3.35% [100 µM] (active).
As to `O=C1NC(=O)c2cc([N+](=O)[O-])cc3cccc1c23`, the growth is 80.2%.
For the compound `O=S(=O)(NCCNc1nccc(-c2c(-c3cccc(F)c3)nc3occn23)n1)c1ccc(C(F)(F)F)cc1`, the growth is 77.5%.
Regarding `Nc1cc(Cl)cc2cccnc12`, the growth is 102%.
Then `COc1cc(/C=C/C(=O)/C=C/c2ccc(-n3ccnc3)cc2)ccc1O`, with 85.2%; and `C=C(C)C1CCC2(C(=O)O)CCC3(C)C(CCC4C5(C)CCC(OC(=O)NCc6ccccc6)C(C)(C)C5CCC43C)C12` (stereo not given), with -4.47% (active).
With `O=C(NNc1ccc(-c2ccccc2)nn1)c1ccc(F)cc1`, the growth is 91.5%.
Then `C[C@H]1[C@H](C)CC[C@]2(C(=O)N3CCN(C)CC3)CC[C@]3(C)C(=CC[C@@H]4[C@@]5(C)C/C(=C/c6ccco6)C(=O)C(C)(C)[C@@H]5CC[C@]43C)[C@H]12`, with 56.9% [100 µM]; and `O=S(=O)(NCc1ccccc1)c1ncnc2nc[nH]c12`, with 117%.
